High-throughput results as filed in PubChem BioAssay.
Only some compounds are listed: those with a hit (about 2.7% of all), similar ones and a draw of the others.
HepG2 tox – counter-screen for TGF-b inhibitors: cytotoxicity in HepG2 cells; HepG2 CAGA-GFP viability, ATP luminescence, 18 h; Potency, µM (highest dose often 46.1 µM), for inactives: at the top dose activity change, negative = cytotoxicity, usual class: cytotoxic; 410,000 compounds, 0.76% hits
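CellTiter-Glo luminescence gave cytotoxicity after 18 hours at 37 degrees C. The cells were HepG2 CAGA-GFP in 1% FBS DMEM, stimulated with 500 pg/mL TGF-beta after compound addition. %Activity was normalised to no-cell wells (complete cell-killing) and DMSO (no toxicity), and curves were fitted and classified.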
ALOX12 inh – inhibitors of human 12S-lipoxygenase ALOX12. AID 1671190. Potency, µM (top dose mostly 108 µM), for the others: at the highest dose activity change, negative = inhibition, most hits filed as inhibitors. 580,000 compounds, 1.1% hits. purified 12hLO, xylenol orange hydroperoxide absorbance; also: % is scaled to controls: 0 for no effect and ±100 for the full control effect
Target sequence (P18054 whole entry, looked up): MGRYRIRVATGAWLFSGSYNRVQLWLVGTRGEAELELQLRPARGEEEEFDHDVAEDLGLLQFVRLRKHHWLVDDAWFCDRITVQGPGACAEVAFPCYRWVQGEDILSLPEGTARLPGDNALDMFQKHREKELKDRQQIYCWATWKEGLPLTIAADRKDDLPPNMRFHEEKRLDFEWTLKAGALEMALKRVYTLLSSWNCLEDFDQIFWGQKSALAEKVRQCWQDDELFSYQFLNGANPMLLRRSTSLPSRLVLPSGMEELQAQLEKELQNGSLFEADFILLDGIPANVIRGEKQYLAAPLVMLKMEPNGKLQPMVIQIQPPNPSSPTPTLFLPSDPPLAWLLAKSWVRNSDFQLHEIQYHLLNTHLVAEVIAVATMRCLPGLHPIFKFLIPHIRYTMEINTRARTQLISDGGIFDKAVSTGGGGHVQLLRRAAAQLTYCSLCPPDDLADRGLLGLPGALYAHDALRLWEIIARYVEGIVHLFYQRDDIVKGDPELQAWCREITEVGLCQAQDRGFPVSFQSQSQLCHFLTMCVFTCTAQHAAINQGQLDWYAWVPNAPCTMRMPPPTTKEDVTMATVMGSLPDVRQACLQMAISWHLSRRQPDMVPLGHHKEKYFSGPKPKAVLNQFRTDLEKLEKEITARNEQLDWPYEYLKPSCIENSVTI
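Hydroperoxide product was detected by ferrous iron/xylenol orange as the 573 to 405 nm absorbance ratio. Arachidonic acid at 40 uM (final) was turned over for 30 min at room temperature by 150 nM human 12hLO, pH 7.0 Hepes buffer, after 15 min compound preincubation.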
ATXN viability – viability counter-screen for ATXN expression inhibitors | S2 cells (HEK-293 line with an ATXN2-luciferase reporter) viability, CellTiter-Fluor protease fluorescence, 24 h | Potency, µM (series often up to 56.7 µM), hits mostly cytotoxic | 400,000 compounds, 0.49% hits | AID 651635; also: nearly all actives have a fitted effect of over 40% in size
TGFb inhibitor – blocks TGF-b signaling | HepG2 CAGA-GFP TGF-b/SMAD3 reporter, GFP fluorescence, 18 h; TGF-beta stimulated, 500 pg/mL final | 410,000 compounds, 1.2% hits | Potency, µM (top dose mostly 46.1 µM), for inactives: at the highest dose activity, negative = inhibition, hits mostly inhibitors; also: % is scaled to controls: 0 for no effect and ±100 for the full control effect; nearly all actives have a fitted effect of over 65% in size
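Using HEPG2 CAGA-GFP reporter cells at 1000 cells/well, we pinned test compounds, stimulated with recombinant TGF-beta (500 pg/mL final) and measured total well GFP after 18 h.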
ATXN2 expr inh – reduces ATXN2 reporter expression in HEK-293 cells | Potency, µM (titrated, usually from 57 µM), inactives show top-dose activity change, negative = inhibition, most hits filed as inhibitors | HEK-293 ATXN2-luciferase reporter, luminescence, 24 h | 360,000 compounds, 0.72% hits | AID 1745845; also: % is scaled to controls: 0 for no effect and ±100 for the full control effect; nearly all actives have a fitted effect of over 55% in size
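qHTS (up to 57 uM final) was run with 24 h compound exposure of reporter cells at 37 °C. Each well was multiplexed: SteadyGlo luminescence measured ATXN2-luciferase expression after a fluorogenic Gly-Phe-AFC viability readout (25 uM final).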
Active calls of the source: *; i = inactive; ? = inconclusive; nt = not tested or not shown; ! = not confirmed by another sample; [ ] = remark or other dose. Calls follow the shape of the dose curve; as a rule, active = well fitted curve in the direction sought with a large enough effect; inconclusive = small, poorly fitted or top-dose-only effect, or another doubt; inactive = no such curve, though single readings can be large; an effect the other way counts as inactive or inconclusive. Potency is read from the fitted curve at half-maximal effect.

SMILES | HepG2 tox | ALOX12 inh | ATXN viability | TGFb inhibitor | ATXN2 expr inh
C=C1C(=O)c2sccc2C(c2ccc(OC)c(OC)c2)C1COC(C)=O (centres undefined) | 4.47µM* | -16.5% | nt | 0.708µM* | ?
CNC(=O)C1CCN(C(C)C(=O)c2c[nH]c3ccccc23)CC1 (centres undefined) | nt | 0.8% | nt | nt | nt
COC(=O)c1cc(S(=O)(=O)N(C)CC(=O)N2CCN(c3ccc(C(C)=O)cc3)CC2)cn1C | nt | 7.6% | nt | nt | nt
CC#CCn1cc2c3c(cccc31)[C@H](CC(C)C)N[C@H](C(=O)NCc1ccco1)C2 | nt | -2.8%[176 µM] | nt | nt | nt
Cc1cc(Cl)ccc1C(O)c1ncc(-c2cccc3ccccc23)[nH]1 (centres undefined) | -36.9% | -15.4% | i | 12.6µM* | -20.2%
COc1cccc(C=NNC(=O)c2ccncc2)c1O | -11.5% | 6.6% | i | 14.0% | 10µM*
COC(=O)COc1ccc2c(c1)oc(=O)c1ccccc12 | nt | -113.2% | nt | nt | nt
CCC1CN(C(=O)N2CCC(C(=O)NCc3cccc(OC)c3OC)CC2)c2cc(C)ccc2O1 (centres undefined) | -18.2% | 1.2% | i | 11.2µM*! | -6.9%
CC(NC(=O)c1ccc[n+]([O-])c1)c1ccc2ccccc2c1 (centres undefined) | nt | -24.0% | nt | nt | nt
CCOc1ccc(-n2c(=S)sc3c(=O)[nH]c(SCC(=O)N4CCC(C)CC4)nc32)cc1 | 1.2% | 44.7µM* | i | ? | -1.3%
Cc1oc(-c2ccccc2Cl)nc1CS(=O)(=O)CC(=O)NC(C)CCc1ccccc1 (centres undefined) | -14.0% | -12.6% | ? | 10µM* | ?
O=C(CS(=O)(=O)c1cccc2nsnc12)N1CCN(c2ccccc2F)CC1 | -65.6% | -7.4% | i | 15.8µM* | -0.2%
CCC[C@H](CN[C@@H](CNC)[C@H](C)CC)NCCc1cc(C(F)(F)F)cc(C(F)(F)F)c1 | 22.4µM* | -20.5% | nt | 15.8µM* | ?
CCN1C(=O)C(=Cc2cccc(OC)c2Oc2ccc([N+](=O)[O-])cc2[N+](=O)[O-])SC1=S | -13.8% | -24.4% | 12.6µM* | 0.0% | 22.4µM*
N#Cc1ccc(COC(=O)c2ccc3c(c2)NC(=O)CS3)cc1 | nt | -6.2% | nt | nt | nt
COc1ccc(C2CC(c3ccccc3NS(=O)(=O)c3ccccc3)=NN2C(C)=O)cc1 (centres undefined) | nt | -8.3% | nt | nt | nt
COc1ccc(CN2CCN(Cc3cccc(OC)c3OC)CC2)cc1 | nt | 0.447µM* | nt | nt | nt
COc1ccc(-c2[nH]c(-c3ccc(F)cc3)nc2SCC(=O)NC2CCCC2)cc1 | -22.4% | -1.3% | ? | ? | 1.8%
CN(C(=O)/C=C/c1ccccc1)C1CCCCC1 | 11.2µM* | 0.0% | i | -10.9% | 35.8%
C[C@H](CO)N1C[C@H](C)[C@@H](CN(C)Cc2ccc(-c3ccccc3)cc2)Oc2c(NS(=O)(=O)c3cn(C)cn3)cccc2C1=O | 3.0% | -5.4% | i | 3.16µM* | 2.4%
Cc1nn2c(c1-c1ccccc1OCc1ccccc1)N(Cc1cccc(O)c1)CCC2 | nt | 2.6%[176 µM] | nt | nt | nt
CCNC(=S)N/N=C/c1cn(Cc2ccccc2F)c2ccccc12 | -13.8% | 39.8µM* | i | -12.7% | -8.2%
Cn1ccnc1C(NC(=O)Nc1ccccc1)c1ccccc1F (centres undefined) | nt | -0.6% | nt | nt | nt
CC(=O)NC1C(=O)N(CCN2CCOCC2)c2ccc(Br)cc21 (centres undefined) | -20.7% | 31.6µM* | i | 3.0% | nt
Cc1ccccc1OCc1nc(-c2ccc(NC(=O)c3ccc4c(c3)OCO4)cc2)no1 | 20µM* | 64.8% | ? | ? | ?
SMILES | HepG2 tox | ALOX12 inh | ATXN viability | TGFb inhibitor | ATXN2 expr inh
CCOc1ccc(-c2cn3c(n2)sc2cc(C(=O)NCCCN4CCCCC4)ccc23)cc1 | 2.51µM* | 8.9% | ? | -0.5% | ?
O=C(Nc1nc(-c2cccs2)cs1)c1ccco1 | -40.5% | -12.0% | i | -21.7% | nt
CCc1ccc2oc(C(=O)Nc3c(C)cccc3C)cc(=O)c2c1 | nt | 1.7% | nt | nt | nt
O=C(c1ccc(Br)cc1)c1cc([N+](=O)[O-])ccc1N1CCOCC1 | -8.2% | -24.3% | ? | ? | nt
C[C@@H]1CN([C@@H](C)CO)C(=O)c2cc(NS(C)(=O)=O)ccc2O[C@H]1CN(C)Cc1ccc(Oc2ccccc2)cc1 | -12.4% | -14.0% | ? | ? | -9.2%
COc1ccccc1/C=C/CN1CCC(n2nccc2NC(=O)C2CC2)CC1 | -4.6% | 28.2µM* | i | -0.3% | 0.0%
O=C(N/N=C/c1ccc2c(c1)OCO2)c1ccccn1 | 7.08µM* | 2.5%[57.4 µM] | i | 0.5% | ?
O=C(CCCCCN1C(=O)c2cccc3cccc(c23)C1=O)NO | nt | 3.55µM* | nt | nt | nt
O=S(=O)(c1ccccc1)c1nc(-c2ccccc2Cl)oc1NCCN1CCOCC1 | -30.4% | -15.8% | i | -3.1% | -23.4%
Cc1nn2c(c1-c1ccccc1-c1ccccc1)N(Cc1ccc(C(=O)O)s1)CCC2 | nt | -0.6%[176 µM] | nt | nt | nt
CC1CC(C)CN(C(=O)c2cc3ccccc3cc2O)C1 (centres undefined) | nt | -49.2% | nt | nt | nt
Cc1ccc(/C=C2\SC(=S)N(CC3CCCO3)C2=O)o1 (centres undefined) | 12.0% | 6.31µM* | ? | -12.7% | -21.1%
C/C(=N\NC(=O)C(=O)Nc1ccc(C)c(Cl)c1)c1ccncc1 | -1.6% | 8.0% | i | -3.8% | -4.2%
COc1cccc(/C=N/NC(=O)C(=O)N2CCCC2)c1OC | -13.0% | 2.6% | i | -1.9% | 1.2%
Cc1ccc(C(=O)Nc2nc(C(N)Cc3ccc(C(F)(F)F)cc3)cs2)cc1 (centres undefined) | 17.8µM* | 9.6% | nt | ? | ?
Clc1cccc(/C=N/Nc2ccc(Cl)c(Cl)c2)c1 | nt | 5.62µM* | nt | nt | nt
COc1ccc(Nc2nnc(-n3nc(C)cc3C)c3ccccc23)cc1 | -0.9% | -10.4% | i | -16.4% | 3.5%
COc1ccc(NC(=O)/C(Cl)=C(/Cl)S(=O)Cc2ccc(Cl)cc2)cn1 (centres undefined) | 2.51µM* | ? | 2.82µM* | 2.24µM* | 2.51µM*
CCOc1cc(N2CCOCC2)c(OCC)cc1NC(=O)CSc1ncccn1 | 10.3% | 0.6% | i | ? | -8.6%
CCc1ccc(NC(=O)C2CCN(S(=O)(=O)c3ccc4c(c3)CC(C)N4C(C)=O)CC2)cc1 (centres undefined) | -16.6% | 29.0% | ? | ? | 12.6µM*
CC(C)CC(=O)Nc1ccc(C(=O)CN2CCC(C)CC2)cc1 | -4.5% | 89.3% | i | 6.4% | 0.9%
CC1(C)C2CC=C(/C=N/NC(=O)c3ccccc3O)C1C2 (centres undefined) | -3.9% | 0.4% | i | -17.9% | -1.5%
COc1ccc(C[C@H]2CN3C(=NC[C@H]3C)N2CCNC(=O)c2ccc(C)c(Br)c2)cc1 | -41.2% | -25.0% | 28.2µM* | ? | -18.5%
